The subject of this experiment is Thioredoxin reductase 1 (TXNRD1), rat. Kind of experiment: qHTS Assay for Inhibitors of Mammalian Selenoprotein Thioredoxin Reductase 1 (TrxR1): DTNB Assay. To be noted: purified TrxR1, DTNB reduction, A412. From the text:
The selenoprotein thioredoxin reductase (TrxR; EC 1.8.1.9) is a FAD containing homodimeric pyridine nucleotide-disulfide oxidoreductase with many cellular roles. Together with NADPH and its prime substrate thioredoxin (Trx), the enzyme forms the core of the Trx system. The mammalian Trx system exerts a wide spectrum of functions including redox regulation, antioxidant defense, regulation of transcription factors as well as support of cell growth and replication. Many of these functions involve the reduction of Trx, which may subsequently reduce a number of different substrates including ribonucleotide reductase, peroxiredoxins or NFkB. Mammalian TrxR itself also has a broad substrate specificity, reducing both protein and non-protein substrates, including low molecular weight compounds such as dehydroascorbate, lipoic acid, ubiquinone, and juglone. In addition, several drugs in clinical use for anticancer treatment are indeed known to target TrxR1. This orthogonal DTNB assay seeks to further characterize cherry picks. […]
15 nM TrxR1 is reduced by 250 microM NADPH in TE buffer [50 mM Tris-HCl (pH 7.5), 2 mM EDTA] in a 96-well microtiter plate. […] During compound incubation, NADPH consumption is followed by the decrease in absorbance at 340 nm using a VersaMax microplate reader (Molecular Devices) to determine substrate potential of the compound. […]
(qHTS replaces the single test concentration by a dilution series.)

The list shows a part of the results. Calls of active or inactive are those of the source.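 The calls were made as follows: active = a half-inhibiting concentration could be measured and was below 100 µM; inactive = the rest.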

For the molecule `COc1ccc(-c2nc(CS(=O)CC(=O)N3CCC4(CC3)OCCO4)c(C)o2)cc1` (stereo unspecified), the Potency is 1460 nM (active).

(Values after PubChem BioAssay AID652256 (National Center for Advancing Translational Sciences (NCATS), 2013).)
